From PubChem BioAssay (EPA / NIEHS)
Inconclusive results are not listed. The source made the active and inactive calls. How the source made its calls: active means hit-call score of the fitted dose curve at least 0.9, where 1 is the maximum; inconclusive means response in the unintended direction; inactive means score below 0.9.

Each compound was assayed against Nucleoli Translocation, AR (gene 367) (UniProt P10275) (assay: UPITT_HCI_U2OS_AR_TIF2_Nucleoli_Antagonist: University of Pittsburgh U2OS Androgen Receptor-Transcriptional Intermediary Factor 2 (AR-TIF2) Antagonism High Content Imaging Assay for Nucleoli Translocation (AID 2283997)).
Sequence of Nucleoli Translocation, AR (gene 367) (P10275 whole entry, looked up): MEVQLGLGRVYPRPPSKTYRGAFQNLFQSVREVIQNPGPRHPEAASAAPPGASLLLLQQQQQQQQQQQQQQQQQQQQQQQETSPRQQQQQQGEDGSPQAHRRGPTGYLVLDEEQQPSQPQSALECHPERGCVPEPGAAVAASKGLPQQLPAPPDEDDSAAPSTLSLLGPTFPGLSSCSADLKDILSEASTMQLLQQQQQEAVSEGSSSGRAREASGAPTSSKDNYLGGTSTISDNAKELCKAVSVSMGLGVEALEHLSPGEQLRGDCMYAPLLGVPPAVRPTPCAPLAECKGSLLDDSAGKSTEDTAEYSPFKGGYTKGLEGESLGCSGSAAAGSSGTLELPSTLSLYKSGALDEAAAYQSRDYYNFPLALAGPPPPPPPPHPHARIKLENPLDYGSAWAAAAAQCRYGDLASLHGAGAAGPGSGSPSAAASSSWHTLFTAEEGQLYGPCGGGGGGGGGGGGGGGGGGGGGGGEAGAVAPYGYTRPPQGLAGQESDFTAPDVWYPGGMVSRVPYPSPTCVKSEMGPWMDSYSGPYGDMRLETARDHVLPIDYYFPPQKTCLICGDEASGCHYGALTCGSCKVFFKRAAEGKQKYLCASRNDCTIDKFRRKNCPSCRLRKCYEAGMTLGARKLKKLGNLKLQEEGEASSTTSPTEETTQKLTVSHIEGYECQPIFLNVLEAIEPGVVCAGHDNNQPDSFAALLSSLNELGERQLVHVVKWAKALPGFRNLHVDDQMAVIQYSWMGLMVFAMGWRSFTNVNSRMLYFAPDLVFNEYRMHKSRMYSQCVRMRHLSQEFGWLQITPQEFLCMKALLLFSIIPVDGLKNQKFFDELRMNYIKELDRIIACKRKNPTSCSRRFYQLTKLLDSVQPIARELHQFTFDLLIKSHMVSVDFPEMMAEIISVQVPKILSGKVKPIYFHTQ
In short: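 An antagonist-mode imaging screen: engineered U2OS (AR-RFP, TIF2-GFP) exposed to 20 uM compound, 0.2% DMSO. Activity reflects nucleolar red fluorescence change relative to DHT baseline.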

| Compound | AC50 | outcome |
| --- | --- | --- |
| COc1cc(-c2nc(NC(=O)c3cc4cc(C)cc(C)c4n3CC(=O)O)sc2CCC2CCCCC2)c(OC)cc1Cl | 11.4 µM (active) | – |
| Cc1cccc([N+](=O)[O-])c1C | – | inactive |
| CCCCCCCCCCC | – | inactive |
| Cc1ccc(C)c(O)c1C | – | inactive |
| CCOc1ccc2c(c1)C(C)=CC(C)(C)N2 | 50 µM (active) | – |
| CC(C)(C)c1cc(O)c(C(C)(C)C)cc1O | – | inactive |
| Cc1ccc(N(C)C)cc1 | – | inactive |
| COCCOCCOC | – | inactive |
| COc1ccc(C)cc1N | – | inactive |
| Cc1cccc(C)c1O | – | inactive |
| Cc1nc(-c2ccc3c(c2)CCN(CCC2CCC(NC(=O)/C=C/c4ccc(F)cc4)CC2)CC3)no1 (stereo not drawn) | – | inactive |
| COc1cc(C=O)ccc1O | – | inactive |
| Cc1ccccc1Cl | – | inactive |
| O=C(O)Cc1ccccc1Nc1c(Cl)cccc1Cl | – | inactive |
| CNC(=O)[C@H]1O[C@@H](n2cnc3c(NCc4cc(Cl)ccc4OCc4cc(C)no4)ncnc32)[C@H](O)[C@@H]1N | – | inactive |
| COc1ccc(S(=O)(=O)N2C(=O)[C@@](c3ccccc3OC)(N3C[C@H](O)C[C@H]3C(=O)N(C)C)c3cc(Cl)ccc32)c(OC)c1 | – | inactive |
| Cc1ccc(C)c(C)c1 | – | inactive |
| CN[C@H]1CC[C@@H](c2ccc(Cl)c(Cl)c2)c2ccc(S(N)(=O)=O)cc21 | 50 µM (active) | – |
